From PMC4552634, “A New Set of Chemical Starting Points with Plasmodium falciparum Transmission-Blocking Potential for Antimalarial Drug Discovery” (PLoS ONE, 2015)
Where two headings read alike, the source gives them in different places. Among all 13,000 compounds or so, about 3,200 (25%) showed an effect of 50% or more. Some of the results follow.

System: P. falciparum stage V gametocytes
Set-up: BacTiter-Glo ATP luminescence viability of purified stage V gametocytes in 384-well plates, per cent inhibition versus DMSO
Conditions: 48 h, 5 µM, inhibitor

SMILES | % Inhibition [%] | % Inhibition (% Inhibition) [%]
CC(=NNC(=S)NC(C)(C)C)c1ccccn1 [TCMDC-137783] | 15.81 | –
O=C(c1ccccc1)C1CC1CN1CC=C(c2c[nH]c3ccccc23)CC1 (stereo not shown) [TCMDC-136771] | -5.765 | –
COc1ccc2nccc([C@@H](O)CN3CCC(NCc4nc5c(cc4F)SCC(=O)N5)C(F)C3)c2c1 (stereo partly shown) [TCMDC-141681] | -15.96 | –
CN(CCN)Cc1ccc(-c2ccc(-c3nc4cc(C(F)(F)F)ccc4[nH]3)s2)cc1.O=C(O)C(F)(F)F [TCMDC-132821] | 65.23 | –
Cc1cc(Nc2ccnc(-c3ccc(Cl)cc3)n2)ccn1 [TCMDC-141398] | -5.017 | –
O=C(Nc1ccc2c(c1)CCNCC2)c1ccc(-c2ccc(Cl)cc2)cc1 [TCMDC-141480] | 106.4 | –
O=C(NCC1CCC(C(=O)NC2CCCc3ccccc32)CC1)c1ccc(O)c(-c2ccc(Cl)c(Cl)c2)c1 (stereo not drawn) [TCMDC-140891] | 17.3 | –
O=C(Nc1ccc(Cl)c(C(F)(F)F)c1)c1ccc(C(=O)Nc2ccc(Cl)c(C(F)(F)F)c2)cc1 [TCMDC-125581] | -42.79 | –
COc1cc(NC(=O)Nc2cccc3ccccc23)c(OC)cc1Cl [TCMDC-123751] | 9.254 | –
CCCN1CCN(CCCNC(=O)c2cc3c(Cl)nc4ccc(C)cc4c3s2)CC1 [TCMDC-124441] | 16.62 | –
Oc1ccc(CCNc2nc(NCc3ccccc3-c3ccc(C(F)(F)F)cc3)nc(N3CCCNCC3)n2)cc1 [TCMDC-133388] | 24.02 | –
NC1CCN(c2cnn(Cc3cccc(NC(=O)Nc4ccc(-c5ccccc5)cc4)c3)c(=O)c2Cl)CC1 [TCMDC-141930] | 54.32 | –
COc1cc2nc(N3CCC(CNC(=O)c4cccc5cc[nH]c45)CC3)nc(N)c2cc1OC [TCMDC-138184] | 101.1 | –
CCCCNCc1ccc(-c2nc(CN(C(=O)Nc3cc([N+](=O)[O-])ccc3F)C3Cc4ccccc4C3)cs2)cc1 [TCMDC-141640] | 54.3 | –
O=C1Nc2cccc3c2C1(CCCCN1CCC(c2c[nH]c4cc(C(F)(F)F)ccc24)CC1)CCC3 (stereo not shown) [TCMDC-140465] | 121.5 | –
Cc1cccc(CNc2ncc(C)c(NCCC(=O)Nc3ccccc3)n2)c1 [TCMDC-134848] | 47.31 | –
N#Cc1ccc(-c2ccc(C(=O)NCCCCN3CCC(c4cn(CCO)c5ccccc45)CC3)cc2)cc1 [TCMDC-138836] | -28.51 | –
Cn1ccnc1CNC(=O)c1ccc(-c2ccc(-c3nc4cc(C(F)(F)F)ccc4[nH]3)s2)cc1 [TCMDC-132353] | 3.481 | –
O=C(NCCCCN1CCCC2c3ccc(O)cc3CCC21)c1ccc(-c2ccccc2)cc1 (stereo not shown) [TCMDC-139084] | – | -62.82
Nc1cc(-c2ccc3c(N)nccc3c2)ccc1Cl [TCMDC-136895] | -23.38 | –
COc1ccccc1-n1c(SCC(=O)Nc2ccccc2F)nc2cccnc21 [TCMDC-123647] | 7.521 | –
CN(C)C(=O)CC(=O)NCc1cccc(Cl)c1 [TCMDC-131747] | 5.736 | –
CCCc1cc(Cc2cnc(N)nc2N)c2cccnc2c1OC [TCMDC-138034] | 13.25 | –

SMILES | % Inhibition [%] | % Inhibition (% Inhibition) [%]
CS(=O)(=O)Nc1ccc(OCCCCCCOc2ccc(NS(C)(=O)=O)cc2)cc1 [TCMDC-137531] | 17.32 | –
Cc1nnsc1C(=O)Nc1ccc(-c2ccc(-c3nc4cccc(C)c4[nH]3)s2)cc1 [TCMDC-137090] | 0.4196 | –
COc1ccc(C(C(=O)NC2CCN(C[C@H](O)c3ccnc4ccc(OC)cc34)CC2)N2CCN(Cc3ccccc3)CC2)cc1 (stereo partly shown) [TCMDC-140987] | -16.46 | –
O=C(N[C@H]1CCN(Cc2ccc(OCCCN3CCCCC3)cc2)C1)c1ccc(Cl)c(Cl)c1 [TCMDC-141772] | 60 | –
O=C(Nc1ccc(C(=O)OCC2CCCCC2)cc1)N[C@@H](Cc1ccc(O)cc1)C(=O)NC1CCN(Cc2ccc(O)cc2)C1 (stereo partly drawn) [TCMDC-135357] | -23.12 | –
OC(CNC1CCCCCCC1)c1ccc(Cl)c(Cl)c1 (stereo not shown) [TCMDC-141991] | -9.212 | –
N[C@@H](CCNC1CCN(c2cccc(C(F)(F)F)c2)CC1)Cc1ccc(F)c(F)c1 [TCMDC-132301] | 119.6 | –
CN1CCC(NC(=O)c2cc(Oc3ccc4c(c3)CCN4C(=O)Nc3cccc(C(F)(F)F)c3)ccn2)CC1 [TCMDC-141751] | 51.02 | –
COc1ccc(CCN(C)CCOc2ccc(NC(=O)c3cccc4c(=O)c5cc(SC)ccc5[nH]c34)cc2)cc1OC [TCMDC-131958] | 53.19 | –
Oc1ccc(Cl)cc1CN1CCC2(CCCN(CC3CCC3)C2)C1 (stereo not shown) [TCMDC-124637] | -23.05 | –
Cc1[nH]nc2cc(F)c(-c3cc(OC[C@@H](N)Cc4ccccc4)cnc3-c3ccoc3)cc12 [TCMDC-136295] | 10.29 | –
CCCN(CCCCCCN(CCC)CCc1ccc(O)c(O)c1)CCc1ccc(O)cc1 [TCMDC-131259] | -3.325 | –
Oc1ccccc1CNCC(O)c1cc(C(F)(F)F)cc(C(F)(F)F)c1 (stereo not shown) [TCMDC-140304] | -68.09 | –
Cc1ccc(Nc2nc(C)cc(Nc3cccc(C#N)c3)n2)cc1 [TCMDC-133460] | 4.468 | –
Cc1ccc(NC(=O)c2ccc(C(=O)NC3CCN(CC4CCCCC4)CC3)cc2)cc1 [TCMDC-136747] | -26.65 | –
Cc1cc(NC(=O)c2cccs2)ccc1OC1CCN(Cc2ccc(C#N)cc2)CC1 [TCMDC-133954] | 61.72 | –
CC(C)(CN1CCCC1)CN(Cc1ccc(-c2ccc(C(F)(F)F)cc2)cc1)C(=O)Cn1c(CCc2cccc(F)c2F)nc(=O)c2ccccc21 [TCMDC-141098] | 107.5 | –
O=C(Nc1ccc(Cl)c(Cl)c1)Nc1ccc2c(c1)CCNCC2 [TCMDC-133731] | 29.44 | –
O=C(Nc1ccc(OC2CCN(Cc3ccc(F)cc3)C2)c(Cl)c1)c1cccs1 (stereo not shown) [TCMDC-133757] | 50.68 | –
O=C(NCCCCN1CCC(c2c[nH]c3ccccc23)CC1)c1sc(-c2ccc(C(F)(F)F)cc2)nc1CO [TCMDC-138780] | -12.54 | –
CCCCc1cc(NCc2ccncc2)nc(Nc2cccc(OC)c2)n1 [TCMDC-133999] | -9.372 | –
CN(C)c1ccc(NC2=NC(C)(C)N=C(N)N2)cc1 [TCMDC-124346] | 7.678 | –
COc1ccc(-c2ccc(NC(=O)c3ccc(C#N)cc3)cc2)cc1CN1CCC(O)CC1 [TCMDC-132522] | -51.71 | –
